In PubChem BioAssay (NCATS) one finds max response, outcome and Potency data, which are given here for 39 compounds.

Each structure is given as a SMILES string. Where “and” joins values, the source holds several entries; their conditions need not be identical. Identical values can stand only once. Results filed as inconclusive are left out. Values without a mark were called inactive. Calls of active or inactive are those of the source. The call rests on the fitted dose curve; in most records, active means well fitted inhibition curve with a large enough effect; inconclusive means small, poorly fitted or top-dose-only effect; inactive means flat fitted curve, though single readings scatter.
On the % scale 0 is the no-effect control and ±100 the full control effect; potency means the concentration at half of the fitted maximal effect.

One experiment relates to CRL-7250. Description: Cytotoxic Profiling of Annotated Libraries Using Quantitative High-Throughput Screening (AID 1296008). Further: nearly all actives have a fitted effect of over 60% in size. The following applies: Five cell lines viability, CellTiter-Glo ATP luminescence, 48-72 h; max response: active compounds read low. The gist of the method: (§1)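 Cells exposed to compounds for 48 or 72 hr at 37 degrees Celsius. Viability read as ATP-coupled luminescence with CellTiter-Glo after 10 min at room temperature.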
(In general: ATP-based viability assays read luminescence as a measure of living cells.)
Consider `CC(C)C(NC(=O)c1ccc2ccccc2n1)C(=O)NC(CC(=O)O)C(=O)COc1c(F)cccc1F` (configuration not stated), for which the max response is -6.89%.

For the compound `COc1cc(OC)cc(C(=O)Nc2ccc(Cl)c(-c3nc4ccc(N(C)C)cc4[nH]3)c2)c1`, the result was inactive.

For the compound `CN[C@@H]1[C@H](O[C@H]2[C@H](O[C@@H]3[C@@H](O)[C@H](O)[C@@H](N=C(N)N)[C@H](O)[C@H]3N=C(N)N)O[C@@H](C)[C@]2(O)C=O)O[C@@H](CO)[C@H](O)[C@H]1O`, the max response is 2.94%.

For `CC1(C)CC[C@]2(C(=O)O[C@@H]3O[C@H](CO)[C@@H](O)[C@H](O)[C@H]3O)CC[C@]3(C)C(=CCC4[C@@]5(C)C[C@@H](O)[C@H](O)C(C)(C)C5[C@H](O)C[C@]43C)[C@@H]2[C@@H]1O` (some centres not stated), the outcome was inactive.

As for `C/C1=C\CC[C@]2(C)O[C@@H]2[C@H](O)[C@H](C(C)C)[C@H](OC(=O)/C=C/c2ccccc2)C1`, the max response is -51%.

Consider `CCOCc1nc2c(N)nc3ccccc3c2n1CC(C)(C)O`, for which the max response was -6.16%.

`CC(C)[C@@H](CS(=O)(=O)C(C)C)N1C(=O)[C@@](C)(CC(=O)O)C[C@H](c2cccc(Cl)c2)[C@H]1c1ccc(Cl)cc1`: the Potency was 5.8 µM (active) and 1.86 µM (active).

On to `O=C(Nc1c(-c2cccs2)nc2ccccn12)c1ccc(Cl)cc1`, for which the compound was called inactive.

For a further experiment, the system named is HEK293. The experiment is described as above. Particulars: Five cell lines viability, CellTiter-Glo ATP luminescence, 48-72 h; max response: active compounds read low. The gist of the method: as §1
On to `C/C(=C\C=C\C(C)C1CCC2(C)C3CCC4C(C)(C)C(=O)CCC45CC35CCC12C)C(=O)O` (configuration not stated), for which the max response is -1.63%.

`C1CCC[C@H]2CCCN3CC[C@@H](CCCCCC[C@@H]4CCCN5CC[C@@H](CC1)O[C@@H]45)O[C@@H]23`: the max response was 4.46%.

`C[C@H](Nc1ncnc2nc[nH]c12)c1cc2ccc(F)cc2nc1-c1ccccn1`: the outcome was inactive.

Consider `CC1=C(C(=O)OCc2ccccc2)C(c2ccc(-c3ccccc3)cc2)NC(=O)N1CCCCCC(=O)O` (configuration not stated), for which the max response is -21.5%.

`CC1CCC2C(C(=O)O)=COC(O[C@@H]3O[C@H](CO)[C@@H](O)[C@H](O)[C@H]3O)C12` (some centres not stated): the max response is -3.47%.

Turning to `Cc1cc(N2CCN([C@@H]3CN[C@H](C(=O)N4CCSC4)C3)CC2)n(-c2ccccc2)n1`, the max response is -23.9%.

Regarding `CC(C(O)/C=C/C(C)(C)O)C1CCC2(C)C3C(=O)C=C4C(CCC(O)C4(C)C)C3(C)CCC12C` (configuration not stated), the max response was -3.03%.

In the case of `C/C=C(\C)C(=O)O[C@H]1[C@@H](O[C@]2(COC(=O)CC(C)C)O[C@H](COC(=O)C(C)CC)[C@@H](OC(C)=O)[C@@H]2O)O[C@H](COC(C)=O)[C@@H](O)[C@@H]1O` (some centres not stated), the max response is 2.82%.

As for `Cc1cc(OCc2nc(-c3ccccc3Cl)cs2)ccc1OCC(=O)O`, the max response was -1.87%.

With `C=CC(C)(O)CC/C=C(\C)C(=O)OC1C(O)C(CO)OC(OC(=O)C23CCC(C)(C)CC2C2=CCC4C5(C)CCC(OC6OC(COC7OCC(OC(C)=O)C(O)C7OC7OC(COC(C)=O)C(O)C(O)C7O)C(O)C(O)C6O)C(C)(C)C5CCC4(C)C2(C)C(O)C3O)C1OC1OCC(OC2OCC(O)C(OC3OCC(O)C(O)C3O)C2O)C(O)C1O` (configuration not stated), the max response is -3.37%.

For `COc1ccc(C2COc3cc(O)ccc3C2)c(O)c1` (configuration not stated), the max response was -0.71%.

With `CC(=O)OC/C=C(\C)C(CC1C(C)=C(OC(C)=O)C(=O)C2C(C)(C)C(O)CCC12C)OC(C)=O` (configuration not stated), the max response is -0.0321%.

Regarding `CC(C)=CCC/C(C)=C/CO[C@@H]1O[C@H](CO)[C@@H](O)[C@H](O)[C@H]1O`, the max response is 1.41%.

Take `C[C@H]1O[C@@H](O[C@H]2CC[C@@]3(C)C(CC[C@]4(C)C3CC=C3C5CC(C)(C)CC[C@]5(C(=O)O)CC[C@]34C(=O)O)C2(C)C)[C@H](O)[C@@H](O)[C@@H]1O` (some centres not stated): the max response was -5.54%.

On to `CC(C)/C=C1\NC(=O)C(C(C)C)n2c1nc1c(c2=O)C=CC=CO1` (configuration not stated), for which the max response is 2.88%.

Turning to `CCN1CCN(Cc2ccc(NC(=O)c3ccc(C)c(NC(=O)c4cncc(-c5cccs5)c4)c3)cc2C(F)(F)F)CC1`, the Potency is 1.3 µM (active).

Turning to `CCOc1cc2ncc(C#N)c(Nc3ccc(F)c(Cl)c3)c2cc1NC(=O)/C=C/CN(C)C`, the Potency is 1.64 µM (active).

Turning to `O=C1N=C(N2CCOCC2)CN1c1ccc(Cl)cc1`, the max response was -16.9%.

As for `COc1ccc(Oc2cc(C)c(-c3csc(NC(=O)c4ccncc4)n3)c(C)c2)cc1`, the Potency was 0.326 µM (active).

`CC(C)(O)/C=C/CC(C)(O)C1C(O)CC2(C)C3CCC4C(C)(C)C(=O)CCC4(C)C3CCC12C` (configuration not stated): the max response was 1.96%.

Regarding `Cc1cccc(S(=O)(=O)N2CCC[C@@H]2CCN2CCC(C)CC2)c1`, the max response is -20.7%.

`C/C=C/C=C/C(=O)N1CC[C@]23c4ccccc4N[C@H]4N(C)c5cccc6c5[C@@]42CCN([C@H]6C2OC2(C)C)[C@H]13` (some centres not stated): the max response is -2.78%.

Regarding `Cc1ccc(Cc2c(C)nc3nc(SCC(=O)NCCN4CCNCC4)nn3c2C)cc1`, the max response is 2.24%.

For `OC[C@H]1O[C@@H](Oc2cc(O)c3c(c2)O[C@@H](c2ccc(O)cc2)[C@H](O)C3)[C@H](O)[C@@H](O)[C@@H]1O`, the max response is -5.13%.

In the case of `NC(=O)c1cccc(-c2cc(OC(=O)NC3CCCCC3)ccc2O)c1`, the max response was -86.9%.

On to `COc1ccc(N(C)c2nc(C)nc3ccccc23)cc1`, for which the Potency was 0.0073 µM (active).

`CC(=O)OCC1(O)CCC2C(COC3OC(CO)C(O)C(O)C3OC(=O)/C=C/c3ccc(O)cc3)=COC(OC(=O)CC(C)C)C21` (configuration not stated): the max response is -11%.

Turning to `Cc1ccccc1CN1C2=NCCN2C(=O)C2=C1CCN(Cc1ccccc1)C2`, the max response was -7.79%.

As for `CCOC(=O)CCN(C(=O)c1ccc2c(c1)nc(CNc1ccc(C(=N)N)cc1)n2C)c1ccccn1`, the max response is -11%.

In the case of `COc1cc(C(=O)O)ccc1OC1OC(CO)C(O)C(O)C1O` (configuration not stated), the max response was -3.87%.

In the case of `O=C1NC(Cc2c[nH]c3ccccc23)C(=O)NC1Cc1c[nH]c2ccccc12` (configuration not stated), the result was inactive.

Consider `CC(C)C(NC(=O)c1ccc2ccccc2n1)C(=O)NC(CC(=O)O)C(=O)COc1c(F)cccc1F` (configuration not stated), for which the max response was -1.52%.

On to `COc1cc(OC)cc(C(=O)Nc2ccc(Cl)c(-c3nc4ccc(N(C)C)cc4[nH]3)c2)c1`, for which the Potency was 10.3 µM (active).

Consider `CN[C@@H]1[C@H](O[C@H]2[C@H](O[C@@H]3[C@@H](O)[C@H](O)[C@@H](N=C(N)N)[C@H](O)[C@H]3N=C(N)N)O[C@@H](C)[C@]2(O)C=O)O[C@@H](CO)[C@H](O)[C@H]1O`, for which the max response is 4.73%.

As to `CC1(C)CC[C@]2(C(=O)O[C@@H]3O[C@H](CO)[C@@H](O)[C@H](O)[C@H]3O)CC[C@]3(C)C(=CCC4[C@@]5(C)C[C@@H](O)[C@H](O)C(C)(C)C5[C@H](O)C[C@]43C)[C@@H]2[C@@H]1O` (some centres not stated), the max response was 1.53%.

On to `C/C1=C\CC[C@]2(C)O[C@@H]2[C@H](O)[C@H](C(C)C)[C@H](OC(=O)/C=C/c2ccccc2)C1`, for which the max response was -26.5%.

As to `CCOCc1nc2c(N)nc3ccccc3c2n1CC(C)(C)O`, the max response is -5.94%.

Regarding `CC(C)[C@@H](CS(=O)(=O)C(C)C)N1C(=O)[C@@](C)(CC(=O)O)C[C@H](c2cccc(Cl)c2)[C@H]1c1ccc(Cl)cc1`, the Potency was 16.6 µM (active).

`O=C(Nc1c(-c2cccs2)nc2ccccn12)c1ccc(Cl)cc1`: the max response was -117%.
